Screens deposited in PubChem BioAssay by several laboratories.
Only some compounds are listed: those with a hit (about 3.6% of all), similar ones and a draw of the others.
CRFR2-BP antag: antagonists of CRF-binding protein/CRF-R2 receptor complex; HEK293 CRF-R2/CRF-BP, CRF-induced calcium fluorescence; inhibition, % at 11.8 µM; actives 0.59% (n = 350,000);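 active means inhibition of the ligand-induced calcium signal above about 50% at the single tested concentration, limit read from the data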
Myeloid diff 2: myeloid differentiation induction | ER-HoxA9 myeloid progenitors, lysozyme-GFP differentiation, flow cytometry | calls only at 10 µM | actives 1% (n = 360,000) | AID 624256;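 active means normalized GFP-positive differentiation at or above the plate's own cutoff, the solvent-only control mean plus 3 SD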;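 further: cells exposed to compound for four days before flow analysis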
NadD inh: inhibitors of Staphylococcus aureus NadD; purified NadD enzyme, colorimetric absorbance read-out; inhibition, % at 20 µM; actives 0.78% (n = 360,000); in the data active means inhibition above about 26%
NRP1-CendR mod: NRP-1/CendR interaction modulation; O14786; FAM-RPARPAR peptide binding to NRP-1, fluorescence polarization; inhibition, % at 25 µM; actives 0.85% (n = 360,000);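 active means inhibition or corrected inhibition above about 18%, plus a signal ratio from 0.5 to 1.5, limit read from the data, passing the limit was not always enough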
Target sequence (O14786 whole entry, looked up): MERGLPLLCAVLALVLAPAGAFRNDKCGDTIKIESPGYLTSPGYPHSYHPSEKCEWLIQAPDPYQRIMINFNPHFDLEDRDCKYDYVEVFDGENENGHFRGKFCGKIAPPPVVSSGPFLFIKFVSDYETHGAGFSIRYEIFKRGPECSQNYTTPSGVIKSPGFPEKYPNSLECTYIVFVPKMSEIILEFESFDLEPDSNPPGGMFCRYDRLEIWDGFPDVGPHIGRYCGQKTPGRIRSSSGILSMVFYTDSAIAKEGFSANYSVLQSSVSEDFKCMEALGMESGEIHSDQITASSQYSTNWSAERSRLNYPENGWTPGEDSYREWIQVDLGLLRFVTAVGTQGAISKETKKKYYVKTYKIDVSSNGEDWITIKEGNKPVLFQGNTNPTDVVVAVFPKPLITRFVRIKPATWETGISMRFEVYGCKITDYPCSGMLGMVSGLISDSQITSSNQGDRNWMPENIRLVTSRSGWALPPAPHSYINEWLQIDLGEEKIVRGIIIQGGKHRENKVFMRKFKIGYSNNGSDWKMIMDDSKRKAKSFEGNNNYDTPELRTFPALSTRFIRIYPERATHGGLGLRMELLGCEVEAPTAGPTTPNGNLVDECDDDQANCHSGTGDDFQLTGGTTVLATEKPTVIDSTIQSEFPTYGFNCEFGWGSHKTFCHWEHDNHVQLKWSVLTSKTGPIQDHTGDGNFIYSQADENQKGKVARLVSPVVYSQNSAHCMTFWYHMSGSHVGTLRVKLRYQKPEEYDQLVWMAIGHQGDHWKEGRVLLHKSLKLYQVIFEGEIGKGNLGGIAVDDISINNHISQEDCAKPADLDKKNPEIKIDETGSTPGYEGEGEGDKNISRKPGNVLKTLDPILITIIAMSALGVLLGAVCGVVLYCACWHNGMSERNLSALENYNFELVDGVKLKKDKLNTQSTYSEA
FAS TE block: FAS thioesterase (human) inhibition | inhibition, % at 15 µM | actives 0.67% (n = 360,000) | AID 602261 | recombinant FAS-TE, OMFH fluorogenic substrate, fluorescence endpoint;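 active means compounds whose normalised, plate-corrected inhibition of enzyme fluorescence in the single-dose primary screen is 50% or more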;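 further: 0% = DMSO with enzyme and 100% = substrate without enzyme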
Myeloid diff: promotes myeloid progenitor differentiation | actives 2% (n = 2,300) | calls only | shares compounds with Myeloid diff 2 | ER-HoxA9 myeloid progenitors, GFP/Mac1 double-positive flow | AID 651706;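 active means share of green or green-and-red cells above 9 and 9% in run 1 or 4 and 3% in run 2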
GFP autofluor: flagged as fluorescent in myeloid differentiation counter-screen. shares compounds with Myeloid diff 2. ER-HoxA9 myeloid progenitors, no estrogen, GFP autofluorescence flow cytometry; vehicle wells 0%, positive control 100%. fluorescence response, % (no concentration beside the values). actives 7.4% (n = 2,300);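 active means over 5% cells positive for green fluorescent reporter, or over 2% positive for both it and APC stain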;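 further: range taken on the double positive population between DMSO and positive control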
Numbers without * were called inactive; i = inactive; ? = inconclusive; . = no result given; + = active, no number; ! = a repeat was not active.

SMILES	CRFR2-BP antag	Myeloid diff 2	NadD inh	NRP1-CendR mod	FAS TE block	Myeloid diff	GFP autofluor
CC(=O)N1CCOCC1c1cc(C(=O)Nc2ccccc2)no1 (stereo not given)	.	?	1	1	-5	.	.
Cc1ccc(S(=O)(=O)N2CCOCC2)cc1NC(=O)Cn1cc(C(F)(F)F)cc(Cl)c1=O	-20	i	-3	-6	-6	.	.
COC(=O)[C@]12CCCCC=C1N(Cc1ccc(Cl)cc1Cl)C(=O)[C@H](CC(=O)NCc1ccc(OC)c(OC)c1)C2	.	i	-5	0	8	.	.
CCCCCSc1nncc(=O)[nH]1	19	+	0	-6	-4	i	1
CCN(CC)C(=O)[C@H]1C[C@H](CC(=O)NC(C)(C)C)C(=O)N2CCc3c([nH]c4cc(-c5ccco5)ccc34)[C@]12C	4	+	9	-30	-1	i	0
COc1ccc(N2CCN(S(=O)(=O)c3ccc(-c4cnc(C5CC5)o4)cc3)CC2)cc1	35	i	-5	1	28	.	.
COc1ccc(NS(=O)(=O)c2cccc(C(=O)NNC(=O)COc3ccccc3)c2)cc1	3	+	-6	4	-7	i	0
COc1cc(CN(C(=O)c2ccco2)c2ccc(C)cc2)ccc1O	29	i	0	-6	-2	.	.
COc1cccc(C(=O)Oc2ccc(/C=N/Nc3ccc(C(=O)O)cc3)cc2OC)c1	2	i	5	-12	19	.	.
C/C(=N/NC(=O)CNC(=O)c1ccncc1)c1ccco1	-7	i	-3	-4	0	.	.
O=C(CSc1nnc(CNC(=O)c2cccs2)o1)Nc1ccc(Br)cc1	-16	i	-4	4	-1	.	.
Cc1ccc(CSc2nnc(-c3ccc(NS(=O)(=O)c4ccccc4)cc3)o2)cc1	42	i	-1	-4	19	.	.
CC(C)(C)NC(=O)CSCc1ccc(Br)cc1	23	i	-3	-3	0	.	.
CC(C)[C@H](COC=O)NC(=O)[C@H]1O[C@@H](n2ccc(N)nc2=O)[C@H](O)[C@@H]1O	.	i	-2	-10	-4	.	.
Cc1cc(C)n(CCC(=O)N/N=C/c2ccc(O)cc2)n1	10	i	-2	5	-7	.	.
Cc1nn(C)c(C)c1NC(=O)CSc1nnc(C)n1-c1ccccc1	-6	+	-2	-9	-4	i	0
c1cnc(N2CCN(c3nc4ccccc4n4cnnc34)CC2)nc1	-18	i	-4	2	-1	i	0
CC(=O)N1CCN(c2ccccc2NC(=O)COc2cc(C)cc(C)c2)CC1	-11	i	-4	4	1	.	.
O=C(OC(C(=O)Nc1ccc([N+](=O)[O-])cc1Br)c1ccccc1)c1ccccc1 (stereo not given)	-1	i	-9	-8	39	.	.
Cc1ccsc1CN(C)CC(=O)NCC(=O)Nc1ccc(F)c(F)c1F	-15	+	2	7	6	i	4
O=C(Cn1c(=O)cnc2ccccc21)Nc1ccccc1N1CCOCC1	4	i	4	-2	-3	.	.
O=C(COC(=O)c1ccc2[nH]c3c(c2c1)CCCC3)Nc1ccccc1	-25	i	0	-6	18	.	.
CCc1ccc(/C=C2\SC(=S)N(CCCC(=O)Nc3ccccn3)C2=O)cc1	-34	i	3	-47	3	.	.
CC1=C(C(=O)N2CCOCC2)CC(CC(=O)NCC2CCCCC2)C(=O)N1Cc1ccc(C(C)(C)C)cc1 (stereo not given)	.	i	3	0	8	.	.
Cc1sc2ncn(CC(=O)NCc3ccccn3)c(=O)c2c1S(=O)(=O)N1CCOCC1	0	i	1	-3	-10	i	0
SMILES	CRFR2-BP antag	Myeloid diff 2	NadD inh	NRP1-CendR mod	FAS TE block	Myeloid diff	GFP autofluor
CC(C)Cc1cc(C(C)(C)C)ccc1OC(=S)N(C)C	-4	i	-4	2	13	.	.
C(=C\c1ccco1)/C1=NN(c2ccccc2)C(c2ccco2)C1 (stereo not given)	-99	+	22	-149	26	i	2
CC(C)COC(=O)c1ccc2c(c1O)C(=O)c1ccccc1C2=O	-11	i	16	16	24	i	6.1*
Cn1cnnc1Sc1nc2ccccc2nc1NS(=O)(=O)c1ccccc1	5	i	-1	-5	-6	i	0
O=C(N/N=C\CCc1ccccc1)c1ccco1	6	i	-4	-8	-4	i	0
COc1cccc(-c2cnc(C(O)c3c(C)cc(C)cc3C)[nH]2)c1 (stereo not given)	.	i	-4	5	1	.	.
CC(=O)N1CN(C2CCCC2)Cc2c1sc1c2CCCC1	-18	i	0	21	-2	i	0
CC1(C(=O)NS(=O)(=O)C2CC2)CCCN(C(=O)c2cc3ccccc3s2)C1 (stereo not given)	.	i	0	-6	-4	.	.
COc1ccccc1N1CCN(C(=O)c2cccc(S(=O)(=O)N3CCCCCC3)c2)CC1	-7	i	1	-5	3	.	.
CN(CC(=O)Nc1ccc(F)c(F)c1F)C(=O)CCN1C(=O)C2CC=CCC2C1=O (stereo not given)	-1	i	-5	2	-6	.	.
CCNC(=O)C1(C)CCN(C(=O)c2ccccc2F)C1 (stereo not given)	.	i	0	-4	-4	.	.
O=[N+]([O-])c1cccc(C2CC(c3ccccc3)=NN2c2ccccc2)c1 (stereo not given)	10	i	2	10	24	.	.
FC(F)(F)c1ccccc1CN1CCCC(N2CCN(c3ccccc3)CC2)C1 (stereo not given)	-28	i	-2	4	14	i	10*
CCCCn1c(-c2ccoc2C)n[nH]c1=S	-9	+	5	1	-4	i	0
COc1ccccc1-c1noc2c1C(=O)N(Cc1cn(C3CCCC3)nn1)CC2	.	i	-2	5	-6	.	.
N=C(N)SCc1nc2ccccc2c(=O)n1-c1ccccc1	-8	+!	12	-43	-7	i	2
Cc1cc(/C=C2\SC(=S)N(C)C2=O)c(C)n1-c1cccc(O)c1	-4	+	4	-136	1	i	5
O=C(NCC1CC1)C1Cc2c(-c3ccc(Cl)cc3)ccnc2O1 (stereo not given)	.	i	-1	-6	0	.	.
Nc1[nH]c(C(=O)c2ccccc2)c(-c2ccccc2Cl)c1C(=O)c1ccccc1	.	i	-2	-1	2	.	.
CCCc1cc(=O)[nH]c(SCc2cc(Cl)ccc2OC(F)F)n1	5	i	-2	22	13	.	.
COc1ccc(Nc2nc(N)nc(CN3CCN(c4ccc(F)cc4)CC3)n2)cc1	-10	i	2	0	-2	i	0
COc1ccc(N2CCN(C(=O)c3ccc(C)c(Cl)c3)CC2)cc1	-9	i	-1	1	10	i	0
